Data reported in ChEMBL document CHEMBL1961873, “Compounds: GSK PKIS; Assays: Nanosyn kinase panel” (2012).

Legend:
[1] = biological target: High affinity nerve growth factor receptor (Homo sapiens) (UniProt P04629); details: at 1 µM;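 also: each value is the mean percent inhibition of TRKA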
[2] = biological target: BDNF/NT-3 growth factors receptor (Homo sapiens) (UniProt Q16620); details: at 0.1 µM
[3] = biological target: BDNF/NT-3 growth factors receptor (Homo sapiens) (UniProt Q16620); details: at 1 µM
[4] = biological target: NT-3 growth factor receptor (Homo sapiens) (UniProt Q16288); details: at 0.1 µM
[5] = biological target: NT-3 growth factor receptor (Homo sapiens) (UniProt Q16288); details: at 1 µM
[6] = biological target: T1, Tyrosine-protein kinase TXK (Homo sapiens) (UniProt P42681); details: at 0.1 µM
T1 sequence (whole entry): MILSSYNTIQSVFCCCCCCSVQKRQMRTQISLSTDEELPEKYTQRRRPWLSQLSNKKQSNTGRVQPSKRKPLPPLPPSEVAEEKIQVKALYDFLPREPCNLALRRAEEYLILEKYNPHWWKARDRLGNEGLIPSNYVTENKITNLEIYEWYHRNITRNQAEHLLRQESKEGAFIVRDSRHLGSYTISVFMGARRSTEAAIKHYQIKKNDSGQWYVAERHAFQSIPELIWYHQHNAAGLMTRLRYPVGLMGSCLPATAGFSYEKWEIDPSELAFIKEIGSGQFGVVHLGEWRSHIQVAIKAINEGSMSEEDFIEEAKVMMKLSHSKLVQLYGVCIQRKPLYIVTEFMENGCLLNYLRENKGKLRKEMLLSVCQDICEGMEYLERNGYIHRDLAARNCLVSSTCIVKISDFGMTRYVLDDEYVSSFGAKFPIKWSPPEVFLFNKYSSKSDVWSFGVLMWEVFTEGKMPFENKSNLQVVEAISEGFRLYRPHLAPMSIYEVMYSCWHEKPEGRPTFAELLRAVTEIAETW

[7] = biological target: T1, Tyrosine-protein kinase TXK (Homo sapiens); details: at 1 µM
[8] = biological target: Non-receptor tyrosine-protein kinase TYK2 (Homo sapiens) (UniProt P29597); details: at 0.1 µM;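 also: each value is a mean of the inhibition readings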
[9] = biological target: T2, Dual specificity protein kinase TTK (Homo sapiens) (UniProt P33981); details: at 1 µM;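 also: reported figures are mean TTK inhibition at 1 µM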
T2 sequence (whole entry): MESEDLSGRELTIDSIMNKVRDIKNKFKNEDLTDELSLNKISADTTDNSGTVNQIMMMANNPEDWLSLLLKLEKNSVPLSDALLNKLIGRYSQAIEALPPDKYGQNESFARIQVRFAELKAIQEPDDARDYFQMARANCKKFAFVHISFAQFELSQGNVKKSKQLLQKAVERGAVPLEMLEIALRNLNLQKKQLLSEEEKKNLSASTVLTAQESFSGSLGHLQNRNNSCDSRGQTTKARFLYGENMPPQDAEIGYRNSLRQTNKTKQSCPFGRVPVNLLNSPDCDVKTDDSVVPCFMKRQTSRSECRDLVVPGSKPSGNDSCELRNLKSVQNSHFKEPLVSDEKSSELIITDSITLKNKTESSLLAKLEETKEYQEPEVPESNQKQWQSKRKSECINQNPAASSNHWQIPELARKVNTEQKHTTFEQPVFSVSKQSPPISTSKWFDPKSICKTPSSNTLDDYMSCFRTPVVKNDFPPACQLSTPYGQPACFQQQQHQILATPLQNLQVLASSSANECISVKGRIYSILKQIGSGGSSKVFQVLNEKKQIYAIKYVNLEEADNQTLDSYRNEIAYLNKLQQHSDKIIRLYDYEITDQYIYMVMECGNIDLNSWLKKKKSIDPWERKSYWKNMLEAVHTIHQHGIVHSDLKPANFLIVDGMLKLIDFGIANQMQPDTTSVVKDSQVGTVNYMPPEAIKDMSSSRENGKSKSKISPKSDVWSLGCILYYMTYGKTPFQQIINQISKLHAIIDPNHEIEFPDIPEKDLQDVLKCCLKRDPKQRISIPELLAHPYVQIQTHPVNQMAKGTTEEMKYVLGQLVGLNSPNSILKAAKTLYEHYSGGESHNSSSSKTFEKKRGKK

[10] = biological target: T3, Aurora kinase A (Homo sapiens) (UniProt O14965); details: at 0.1 µM
T3 sequence (whole entry): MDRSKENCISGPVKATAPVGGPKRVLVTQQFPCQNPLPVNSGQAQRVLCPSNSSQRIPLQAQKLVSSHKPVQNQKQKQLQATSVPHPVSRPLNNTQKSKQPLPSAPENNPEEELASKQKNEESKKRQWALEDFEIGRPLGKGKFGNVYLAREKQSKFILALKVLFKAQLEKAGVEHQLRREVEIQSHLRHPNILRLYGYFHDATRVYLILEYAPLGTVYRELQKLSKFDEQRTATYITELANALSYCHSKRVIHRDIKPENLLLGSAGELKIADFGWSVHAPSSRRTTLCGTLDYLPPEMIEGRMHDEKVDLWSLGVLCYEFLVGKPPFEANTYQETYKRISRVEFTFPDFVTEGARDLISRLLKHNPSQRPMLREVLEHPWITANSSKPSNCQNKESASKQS

[11] = biological target: T3, Aurora kinase A (Homo sapiens); details: at 1 µM
[12] = biological target: Aurora kinase B (Homo sapiens) (UniProt Q96GD4); details: at 0.1 µM
[13] = biological target: Aurora kinase B (Homo sapiens) (UniProt Q96GD4); details: at 1 µM
[14] = biological target: T4, Aurora kinase C (Homo sapiens) (UniProt Q9UQB9); details: at 0.1 µM
T4 sequence (whole entry): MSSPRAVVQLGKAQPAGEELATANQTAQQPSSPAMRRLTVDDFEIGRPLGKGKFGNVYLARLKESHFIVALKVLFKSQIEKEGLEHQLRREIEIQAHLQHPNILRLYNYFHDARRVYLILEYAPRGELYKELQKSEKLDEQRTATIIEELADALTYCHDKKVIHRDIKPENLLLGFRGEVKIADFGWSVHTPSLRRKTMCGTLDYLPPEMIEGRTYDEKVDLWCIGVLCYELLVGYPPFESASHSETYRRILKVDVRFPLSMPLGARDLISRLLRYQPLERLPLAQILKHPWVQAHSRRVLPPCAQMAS

[15] = biological target: T4, Aurora kinase C (Homo sapiens); details: at 1 µM
[16] = biological target: Serine/threonine-protein kinase 10 (Homo sapiens) (UniProt O94804); details: at 0.1 µM
[17] = biological target: Serine/threonine-protein kinase 10 (Homo sapiens) (UniProt O94804); details: at 1 µM
[18] = biological target: T5, Mitogen-activated protein kinase kinase kinase kinase 2 (Homo sapiens) (UniProt Q12851); details: at 0.1 µM
T5 sequence (whole entry): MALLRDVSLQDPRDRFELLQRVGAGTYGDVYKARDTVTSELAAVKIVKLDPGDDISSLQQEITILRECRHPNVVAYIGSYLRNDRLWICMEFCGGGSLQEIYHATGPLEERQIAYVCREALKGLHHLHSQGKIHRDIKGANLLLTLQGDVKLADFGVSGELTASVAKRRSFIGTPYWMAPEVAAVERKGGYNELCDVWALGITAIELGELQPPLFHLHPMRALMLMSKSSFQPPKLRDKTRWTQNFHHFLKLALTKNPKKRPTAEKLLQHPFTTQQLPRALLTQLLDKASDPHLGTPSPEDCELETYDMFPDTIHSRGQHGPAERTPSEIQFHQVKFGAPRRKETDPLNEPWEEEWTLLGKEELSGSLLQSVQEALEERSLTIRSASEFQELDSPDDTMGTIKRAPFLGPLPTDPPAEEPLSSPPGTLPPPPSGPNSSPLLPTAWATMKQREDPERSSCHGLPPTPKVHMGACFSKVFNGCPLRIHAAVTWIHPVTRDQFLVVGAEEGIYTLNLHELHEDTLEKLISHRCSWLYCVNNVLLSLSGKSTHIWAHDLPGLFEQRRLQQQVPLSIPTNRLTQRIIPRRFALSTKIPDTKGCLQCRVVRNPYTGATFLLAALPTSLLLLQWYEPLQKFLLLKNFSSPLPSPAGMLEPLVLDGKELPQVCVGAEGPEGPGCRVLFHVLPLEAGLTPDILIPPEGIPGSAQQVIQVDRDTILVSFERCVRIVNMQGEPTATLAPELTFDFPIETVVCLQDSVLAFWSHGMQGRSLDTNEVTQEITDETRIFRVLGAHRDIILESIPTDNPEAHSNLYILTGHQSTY

[19] = biological target: T5, Mitogen-activated protein kinase kinase kinase kinase 2 (Homo sapiens); details: at 1 µM
[20] = biological target: Mitogen-activated protein kinase kinase kinase kinase 4 (Homo sapiens) (UniProt O95819); details: at 0.1 µM
Chain of Mitogen-activated protein kinase kinase kinase kinase 4 (Homo sapiens) (O95819 2-1239 limits assumed): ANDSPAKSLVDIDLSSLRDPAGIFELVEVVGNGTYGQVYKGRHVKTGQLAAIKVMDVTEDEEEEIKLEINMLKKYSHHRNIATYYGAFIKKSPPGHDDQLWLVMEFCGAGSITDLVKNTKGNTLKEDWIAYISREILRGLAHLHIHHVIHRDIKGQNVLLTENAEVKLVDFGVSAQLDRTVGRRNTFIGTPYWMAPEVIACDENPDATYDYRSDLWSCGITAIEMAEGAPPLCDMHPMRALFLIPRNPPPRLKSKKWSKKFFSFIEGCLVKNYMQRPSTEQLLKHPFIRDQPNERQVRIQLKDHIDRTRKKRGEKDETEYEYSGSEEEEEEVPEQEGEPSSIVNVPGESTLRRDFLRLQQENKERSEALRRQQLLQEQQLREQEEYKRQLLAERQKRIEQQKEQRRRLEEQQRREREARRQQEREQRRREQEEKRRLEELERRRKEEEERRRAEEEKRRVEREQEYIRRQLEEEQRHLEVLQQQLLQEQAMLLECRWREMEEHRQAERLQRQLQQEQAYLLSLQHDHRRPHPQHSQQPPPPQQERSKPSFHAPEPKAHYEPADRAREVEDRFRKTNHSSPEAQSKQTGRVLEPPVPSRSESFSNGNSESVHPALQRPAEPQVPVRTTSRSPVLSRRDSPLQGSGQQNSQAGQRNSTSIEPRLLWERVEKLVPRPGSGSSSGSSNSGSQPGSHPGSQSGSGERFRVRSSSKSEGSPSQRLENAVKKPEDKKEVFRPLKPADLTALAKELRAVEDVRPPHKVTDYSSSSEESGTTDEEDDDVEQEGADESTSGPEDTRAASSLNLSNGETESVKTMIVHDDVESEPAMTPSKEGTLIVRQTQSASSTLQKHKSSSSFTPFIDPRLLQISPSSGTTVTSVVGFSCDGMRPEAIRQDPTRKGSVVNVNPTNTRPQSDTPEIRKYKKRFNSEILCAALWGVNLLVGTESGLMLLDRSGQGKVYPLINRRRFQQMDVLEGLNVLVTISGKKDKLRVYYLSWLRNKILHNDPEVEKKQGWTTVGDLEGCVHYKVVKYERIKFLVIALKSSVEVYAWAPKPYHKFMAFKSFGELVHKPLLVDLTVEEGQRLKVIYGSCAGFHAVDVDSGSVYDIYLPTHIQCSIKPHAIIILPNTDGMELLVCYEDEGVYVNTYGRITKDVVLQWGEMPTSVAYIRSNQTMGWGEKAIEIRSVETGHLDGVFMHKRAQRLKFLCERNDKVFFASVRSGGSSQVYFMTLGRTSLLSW

Chain of BDNF/NT-3 growth factors receptor (Homo sapiens) (Q16620 32-822 limits assumed): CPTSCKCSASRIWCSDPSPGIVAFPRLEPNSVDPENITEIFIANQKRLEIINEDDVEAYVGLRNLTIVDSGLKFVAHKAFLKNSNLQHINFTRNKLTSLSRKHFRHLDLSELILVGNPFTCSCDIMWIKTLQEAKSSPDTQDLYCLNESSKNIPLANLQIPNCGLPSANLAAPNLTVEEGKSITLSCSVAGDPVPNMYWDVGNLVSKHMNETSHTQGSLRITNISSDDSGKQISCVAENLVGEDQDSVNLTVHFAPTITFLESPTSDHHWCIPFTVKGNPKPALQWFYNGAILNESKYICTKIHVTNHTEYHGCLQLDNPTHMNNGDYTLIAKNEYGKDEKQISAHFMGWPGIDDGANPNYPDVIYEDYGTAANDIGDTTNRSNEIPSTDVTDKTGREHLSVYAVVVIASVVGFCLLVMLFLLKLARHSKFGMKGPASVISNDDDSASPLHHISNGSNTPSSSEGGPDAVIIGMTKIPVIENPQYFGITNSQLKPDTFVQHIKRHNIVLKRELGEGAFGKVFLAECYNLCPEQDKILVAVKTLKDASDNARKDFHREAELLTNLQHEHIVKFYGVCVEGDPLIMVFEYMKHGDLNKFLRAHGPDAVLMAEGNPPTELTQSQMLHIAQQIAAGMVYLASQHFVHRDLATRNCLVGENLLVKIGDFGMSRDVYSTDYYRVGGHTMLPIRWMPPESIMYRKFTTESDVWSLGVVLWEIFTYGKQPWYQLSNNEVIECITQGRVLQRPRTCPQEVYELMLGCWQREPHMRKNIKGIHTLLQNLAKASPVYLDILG
Chain of Aurora kinase B (Homo sapiens) (Q96GD4 whole entry): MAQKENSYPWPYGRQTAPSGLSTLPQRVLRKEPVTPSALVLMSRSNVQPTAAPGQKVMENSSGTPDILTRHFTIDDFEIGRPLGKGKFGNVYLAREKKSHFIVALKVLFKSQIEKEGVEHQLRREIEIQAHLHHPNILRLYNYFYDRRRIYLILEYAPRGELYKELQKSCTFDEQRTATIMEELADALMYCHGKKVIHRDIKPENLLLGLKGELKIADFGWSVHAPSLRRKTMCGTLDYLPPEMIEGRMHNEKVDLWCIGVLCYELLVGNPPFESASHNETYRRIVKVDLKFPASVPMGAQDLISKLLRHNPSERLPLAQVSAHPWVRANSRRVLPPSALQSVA
Chain of Serine/threonine-protein kinase 10 (Homo sapiens) (O94804 whole entry, looked up): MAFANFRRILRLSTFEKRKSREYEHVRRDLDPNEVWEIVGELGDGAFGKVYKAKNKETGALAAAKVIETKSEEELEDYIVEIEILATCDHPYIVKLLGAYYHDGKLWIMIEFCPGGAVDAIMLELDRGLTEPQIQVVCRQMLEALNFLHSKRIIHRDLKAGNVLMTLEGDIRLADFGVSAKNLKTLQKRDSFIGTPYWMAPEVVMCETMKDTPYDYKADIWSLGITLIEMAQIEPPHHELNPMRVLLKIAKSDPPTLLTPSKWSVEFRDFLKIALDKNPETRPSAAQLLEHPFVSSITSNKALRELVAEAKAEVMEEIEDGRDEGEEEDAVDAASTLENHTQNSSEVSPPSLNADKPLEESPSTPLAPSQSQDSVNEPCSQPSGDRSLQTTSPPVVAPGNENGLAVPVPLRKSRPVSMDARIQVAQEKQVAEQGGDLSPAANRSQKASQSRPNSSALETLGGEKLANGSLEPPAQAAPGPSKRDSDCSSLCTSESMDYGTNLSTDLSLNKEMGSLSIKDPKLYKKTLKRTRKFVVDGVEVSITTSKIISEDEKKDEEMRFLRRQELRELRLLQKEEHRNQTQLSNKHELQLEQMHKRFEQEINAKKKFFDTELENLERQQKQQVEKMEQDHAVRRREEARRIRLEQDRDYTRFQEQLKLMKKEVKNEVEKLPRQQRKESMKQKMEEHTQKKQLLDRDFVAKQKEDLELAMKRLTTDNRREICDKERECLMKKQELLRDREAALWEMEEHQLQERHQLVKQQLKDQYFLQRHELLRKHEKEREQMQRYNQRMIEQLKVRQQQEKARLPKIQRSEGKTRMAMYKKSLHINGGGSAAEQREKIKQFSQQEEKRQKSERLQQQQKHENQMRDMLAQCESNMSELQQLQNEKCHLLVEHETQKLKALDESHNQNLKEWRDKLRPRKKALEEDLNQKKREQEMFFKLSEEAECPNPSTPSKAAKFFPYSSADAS
Chain of NT-3 growth factor receptor (Homo sapiens) (Q16288 32-839 limits assumed): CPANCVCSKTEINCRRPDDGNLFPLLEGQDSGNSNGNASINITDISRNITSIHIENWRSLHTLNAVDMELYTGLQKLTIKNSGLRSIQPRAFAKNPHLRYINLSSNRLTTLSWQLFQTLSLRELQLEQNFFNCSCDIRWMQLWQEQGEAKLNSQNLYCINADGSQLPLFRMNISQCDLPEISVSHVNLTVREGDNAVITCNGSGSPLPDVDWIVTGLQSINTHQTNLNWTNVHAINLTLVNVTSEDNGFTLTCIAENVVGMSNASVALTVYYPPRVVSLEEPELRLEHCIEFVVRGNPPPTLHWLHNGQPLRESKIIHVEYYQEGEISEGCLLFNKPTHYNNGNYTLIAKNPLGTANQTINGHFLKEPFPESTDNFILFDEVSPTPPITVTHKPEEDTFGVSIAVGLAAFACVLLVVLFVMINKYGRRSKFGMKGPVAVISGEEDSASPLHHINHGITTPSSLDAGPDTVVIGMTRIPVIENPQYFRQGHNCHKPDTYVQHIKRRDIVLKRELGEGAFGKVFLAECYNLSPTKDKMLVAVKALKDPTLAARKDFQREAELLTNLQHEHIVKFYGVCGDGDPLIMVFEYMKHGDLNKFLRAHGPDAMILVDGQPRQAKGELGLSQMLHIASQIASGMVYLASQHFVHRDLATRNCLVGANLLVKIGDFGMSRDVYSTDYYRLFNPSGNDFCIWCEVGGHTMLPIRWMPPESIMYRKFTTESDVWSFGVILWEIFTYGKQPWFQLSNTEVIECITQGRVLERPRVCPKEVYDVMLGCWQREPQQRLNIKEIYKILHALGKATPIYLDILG
Chain of High affinity nerve growth factor receptor (Homo sapiens) (P04629 33-796 limits assumed): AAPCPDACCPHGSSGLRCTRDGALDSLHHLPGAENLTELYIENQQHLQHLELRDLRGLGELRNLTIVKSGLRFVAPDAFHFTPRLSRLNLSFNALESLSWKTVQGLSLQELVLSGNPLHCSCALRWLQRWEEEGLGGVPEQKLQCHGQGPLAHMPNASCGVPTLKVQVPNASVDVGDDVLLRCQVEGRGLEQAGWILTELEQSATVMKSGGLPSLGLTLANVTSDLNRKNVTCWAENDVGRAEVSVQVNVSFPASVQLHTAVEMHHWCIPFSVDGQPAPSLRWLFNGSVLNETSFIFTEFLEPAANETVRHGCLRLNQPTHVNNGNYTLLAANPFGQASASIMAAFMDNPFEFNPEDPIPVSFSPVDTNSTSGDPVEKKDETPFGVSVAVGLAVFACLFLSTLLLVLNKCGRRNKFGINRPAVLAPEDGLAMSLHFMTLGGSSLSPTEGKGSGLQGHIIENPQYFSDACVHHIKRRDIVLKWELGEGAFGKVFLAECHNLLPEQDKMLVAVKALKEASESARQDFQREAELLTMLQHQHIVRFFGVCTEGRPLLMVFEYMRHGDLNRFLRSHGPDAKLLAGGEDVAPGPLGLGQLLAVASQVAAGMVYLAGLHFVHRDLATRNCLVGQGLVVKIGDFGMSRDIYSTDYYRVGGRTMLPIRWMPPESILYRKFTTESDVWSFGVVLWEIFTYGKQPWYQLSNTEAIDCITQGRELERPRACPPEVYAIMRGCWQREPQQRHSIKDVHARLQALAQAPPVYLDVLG

SMILES	inhibition [1] [%]	inhibition [2] [%]	inhibition [3] [%]	inhibition [4] [%]	inhibition [5] [%]	inhibition [6] [%]	inhibition [7] [%]	inhibition [8] [%]	inhibition [9] [%]	inhibition [10] [%]	inhibition [11] [%]	inhibition [12] [%]	inhibition [13] [%]	inhibition [14] [%]	inhibition [15] [%]	inhibition [16] [%]	inhibition [17] [%]	inhibition [18] [%]	inhibition [19] [%]	inhibition [20] [%]
NS(=O)(=O)c1ccc(N/N=C2\C(=O)Nc3ccc(Cl)cc32)cc1	17.9	5.72	34.7	9.02	42.3	3.22	4.96	-4.4	45.1	3.86	26.8	3.68	6.25	1.97	5.64	6.82	6.74	0.49	3.26	25.7
COC(=O)c1ccc2c(c1)C(=Cc1cc(Br)c(O)c(Br)c1)C(=O)N2	6.54	3.26	8.43	2.35	12.1	6.42	12.3	5.83	25.2	30.8	80.4	2.96	8.43	-0.01	15.2	6.1	10.6	1.53	4.06	45.5
Nc1nccc(-c2c(-c3ccc(F)cc3)nn3cc(C(F)(F)F)ccc23)n1	-4.55	0.39	0.48	0.11	1.1	0.11	6.52	-4.56	4.23	0.97	1.39	1.38	0.7	1.04	0.73	-0.92	3.24	2.23	1.52	-0.02
c1ccc(Cc2nc3ccc(Nc4ncnc5ccccc45)cc3[nH]2)cc1	0.18	2.44	3.35	-0.16	2.9	2.03	4.47	-9.76	19	2.6	11.6	5.89	11	4.08	7.02	4.04	8.14	0.75	6.22	4.28
CN(c1ccc(NC(=O)Nc2ccc(OC(F)(F)F)cc2)cc1)c1ccnc(Nc2cccc(S(N)(=O)=O)c2)n1	90.5	34.7	82.6	30.1	87.1	-0.18	8.63	-1.91	6.4	7.93	76.8	63.9	79	30.7	96.5	26	70.4	18.4	69.5	24.4
NC(=O)c1cccc(Nc2nccc(Nc3cccc(F)c3)n2)c1	2.65	1.46	14.8	-1.62	5.94	6.53	29	3.52	6.29	14.9	65.5	12.6	49.3	25.6	85.2	-0.14	12.3	0.98	14.1	8.77
CN(C)C(=O)O[C@H]1CN[C@H](C#Cc2cc3ncnc(Nc4ccc(OCc5cccc(F)c5)c(Cl)c4)c3s2)C1	0.1	1.92	2.03	1.38	2.78	2.86	4.84	-7.95	6.07	1.25	9.61	3.92	7.39	2.15	8.8	4.18	8.61	0.82	2.78	3.45
C[C@@H](Oc1cc(-n2cnc3ccc(OC[C@@H](O)CO)cc32)sc1C(N)=O)c1ccccc1Cl	3.73	1.11	14.7	3.59	29.4	0.37	3.1	3.13	1.94	-0.94	2.13	0.7	1.36	-1.38	-2.42	48.1	85.7	3.67	16.4	-0.19
NS(=O)(=O)c1ccc(Nc2cc(-c3cccc(O)c3)n[nH]2)cc1	10.5	5.48	12.6	5.55	14.4	2.77	2.95	-9.08	0.24	3.17	17.2	9.52	19.4	7.83	19.6	6.23	8.5	2.13	10.7	7.82
CC(C)c1ccc2c(c1)NC(=O)/C2=N/Nc1ccc(S(N)(=O)=O)cc1	26.1	4.87	31.5	7.71	34.9	1.51	3.5	0.63	3.55	1.5	8.05	1.3	7	-4.39	6.7	-0.47	2.14	2.41	2.01	12.8
CN(C)CCCn1c(-c2nonc2N)nc2cnccc21	3.29	-0.15	3.55	-0.01	3.2	3.61	4.3	-2.99	0.63	3.15	6.09	3.93	4.46	0.95	6.01	3.09	6.11	2.05	4.37	5.05
Cc1ccc(NC(=O)CC2CC2)cc1-c1ccc(C(=O)NCC2CC2)cc1	1.04	1.14	3.38	2.32	4.16	3.64	5.85	-4.51	7.66	4.04	8.68	0.07	6.1	1.19	-2.19	3.11	8.8	0.05	3.42	2.06
NC(=O)c1sc(-n2cnc3ccccc32)cc1OCc1ccccc1Br	5.34	3.05	4.07	1.79	3.41	3.34	5.57	-1.33	13	3.86	4.39	4.16	9.94	1.83	8.84	17.4	60.6	2.47	8.46	4.11
